{"source": "PubChem BioAssay AID720540", "about": "(National Center for Advancing Translational Sciences (NCATS), 2013)", "note": "The whole screen tested about 1,300 compounds, of which about 460 (35%) were called active. About 39% were inconclusive and are not listed. The call rests on the fitted dose curve; in most records, active means well fitted inhibition curve with a large enough effect; inconclusive means small, poorly fitted or top-dose-only effect; inactive means flat fitted curve, though single readings scatter. The list shows a part of the results. Potency means the concentration at half of the fitted maximal effect.", "data": [{"target": "Protein phosphatase EYA2 (Homo sapiens) (UniProt O00167)", "sequence (O00167 whole entry, looked up)": "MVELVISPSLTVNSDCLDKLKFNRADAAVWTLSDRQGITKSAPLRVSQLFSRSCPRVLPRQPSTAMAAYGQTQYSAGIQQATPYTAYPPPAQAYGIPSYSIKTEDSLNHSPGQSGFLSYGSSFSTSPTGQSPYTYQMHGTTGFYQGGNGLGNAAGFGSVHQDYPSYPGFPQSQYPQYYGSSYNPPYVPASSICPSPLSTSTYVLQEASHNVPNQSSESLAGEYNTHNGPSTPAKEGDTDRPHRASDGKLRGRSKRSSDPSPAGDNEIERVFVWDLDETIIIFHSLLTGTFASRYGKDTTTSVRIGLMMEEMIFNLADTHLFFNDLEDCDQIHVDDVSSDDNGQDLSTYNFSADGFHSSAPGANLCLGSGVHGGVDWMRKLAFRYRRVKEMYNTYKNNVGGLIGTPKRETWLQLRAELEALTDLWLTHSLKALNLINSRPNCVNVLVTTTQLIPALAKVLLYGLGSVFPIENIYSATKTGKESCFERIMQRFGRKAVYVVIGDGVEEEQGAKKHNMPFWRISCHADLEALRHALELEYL", "experiment": "qHTS for Inhibitors of the Phosphatase Activity of Eya2: Confirmatory Assay for Cherry-picked Compounds; further: nearly all actives have a fitted effect of over 65% in size", "details": "purified EYA2 phosphatase activity, qHTS confirmation; series mostly up to 46.1 µM", "how_it_was_run": "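Eya2 (0.2 uM working solution) preincubated 10 min at room temperature with compound in pH 7.5 HEPES buffer with MgCl2, BSA, DTT. OMFP added (50 uM working solution), 10 min more; fluorescence 485/525 nm, normalized to EGTA and DMSO.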", "values": [{"smiles": "Cn1ccc2c(N3CCCC3)cc3c(c21)C1CCC3C1", "note": "(stereo not given)", "Potency": "21.3 µM (active)"}, {"smiles": "CC1=CC(C)(C)Nc2ccc(OC(=O)CN3C(=O)c4ccccc4C3=O)cc21", "Potency": "inactive"}, {"smiles": "N=C1/C(=C/c2ccc(-c3cccc(C(=O)O)c3)o2)C(=O)N=C2SC=C(c3ccccc3)N12", "Potency": "inactive"}, {"smiles": "O=C(O)c1ccc2c(c1)C(=O)N(c1cccc(-c3nc4ccccc4s3)c1)C2=O", "Potency": "inactive"}, {"smiles": "O=C(O)c1cc(-c2ccc(/C=C3\\NC(=O)N(c4ccc(Cl)cc4)C3=O)o2)ccc1Cl", "Potency": "8.49 µM (active)"}, {"smiles": "Cc1nc2ncccn2c1-c1csc(Nc2ccccc2)n1", "Potency": "3.38 µM (active)"}, {"smiles": "CCn1cc(C(=O)N[C@@H](C)C(=O)NCCCn2ccnc2)c(=O)c2cc3c(cc21)OCO3", "Potency": "inactive"}, {"smiles": "Cc1ccc(-c2nc3ccccc3s2)cc1NC(=S)NC(=O)/C=C/c1ccco1", "Potency": "inactive"}, {"smiles": "COc1ccc2nc(NC(=S)NC(=O)c3ccco3)sc2c1", "Potency": "inactive"}, {"smiles": "O=c1cc2c(=O)oc3cc(O)c(O)oc3c2c(O)c1O", "Potency": "1.2 µM (active)"}, {"smiles": "O=C(C1=C[C@H](c2ccccc2)C[C@H](OCc2ccc(CO)cc2)O1)N1CCN(Cc2ccccc2)CC1", "Potency": "inactive"}, {"smiles": "O=C(O)C1=C[C@@H](c2csc3ccccc23)C[C@@H](OCc2ccc(CO)cc2)O1", "Potency": "inactive"}, {"smiles": "O=C(Nc1ccccc1)C(Cl)C(=O)c1ccccc1", "note": "(stereo not given)", "Potency": "inactive"}, {"smiles": "COc1ccccc1Nc1cc(C)nc2c(C)ccc([N+](=O)[O-])c12", "Potency": "19 µM (active)"}, {"smiles": "Cc1ccc(C(=O)CSc2nnc(CNc3nc(-c4ccccc4)cs3)n2C)cc1", "Potency": "7.57 µM (active)"}, {"smiles": "CC(C)S(=O)(=O)c1cnc(-c2ccccn2)nc1N", "Potency": "16.9 µM (active)"}, {"smiles": "CCOc1ccc(NC(=O)COc2cccc3cccnc23)cc1S(=O)(=O)N1CCCC1", "Potency": "19 µM (active)"}, {"smiles": "Cc1ccccc1NC(=O)C1CCN(C(=O)N2CCOc3ccccc32)CC1", "Potency": "inactive"}, {"smiles": "CNc1c(Br)cc(C(O)C2=CCc3ccccc32)cc1Br", "note": "(stereo not given)", "Potency": "inactive"}, {"smiles": "Cc1nc(C)c(-c2csc(Nc3ccc(O)c(C(=O)O)c3)n2)s1", "Potency": "19 µM (active)"}, {"smiles": "NC(=O)C1CCN(CC(=O)Nc2ccc3c(c2)OCO3)CC1", "Potency": "inactive"}, {"smiles": "Cc1cc(NC(=O)CS(=O)(=O)c2cn(Cc3cccc(Br)c3)c3ccccc23)no1", "Potency": "inactive"}, {"smiles": "CSc1ccc(CNc2ncc(-c3cccc([N+](=O)[O-])c3)n2C)cc1", "Potency": "19 µM (active)"}, {"smiles": "N#CC1=C(N)n2c(s/c(=C\\c3cccs3)c2=O)=C(C#N)C1c1cccs1", "note": "(stereo not given)", "Potency": "19 µM (active)"}, {"smiles": "CCc1ccc2oc(-c3ccc(OC)cc3)cc(=Nc3c(C)n(C)n(-c4ccccc4)c3=O)c2c1", "Potency": "16.9 µM (active)"}, {"smiles": "O=C1c2cccc3cccc(c23)C(=O)N1CCCN1CCN(c2ccc(F)cc2)CC1", "Potency": "15.1 µM (active)"}, {"smiles": "CCOc1ccccc1O[C@H](c1ccccc1)[C@H]1CNCCO1", "Potency": "inactive"}, {"smiles": "O=C1C(=O)C(c2ccc(O)cc2O)Oc2cc(O)cc(O)c21", "note": "(stereo not given)", "Potency": "8.49 µM (active)"}, {"smiles": "O=C(O)CCCCCNS(=O)(=O)c1cccc2c1C(=O)c1ccccc1C2=O", "Potency": "6.01 µM (active)"}, {"smiles": "COc1ccccc1OCc1ccc(C(=O)Nc2cc(OC)c(OC)c(OC)c2)o1", "Potency": "inactive"}, {"smiles": "CCc1nc2ccc(C(=O)NCCOc3ccc(OC)cc3)cn2c1N(CCC(C)C)CCN(C)C", "Potency": "inactive"}, {"smiles": "Nc1nc2cc3ccccc3cc2[nH]c1=O", "Potency": "inactive"}, {"smiles": "Cn1c(=O)n(CCO)c(=O)c2c1nc(Br)n2Cc1ccccc1", "Potency": "inactive"}, {"smiles": "O=C(SCc1c(O)c2ccccc2oc1=O)c1ccccc1", "Potency": "inactive"}, {"smiles": "C=C(CC[C@]12OC(C(=O)O)C(O)(C(=O)O)C(C(=O)O)(O1)C(OC(=O)/C=C/[C@@H](C)C[C@@H](C)CC)C2O)[C@@H](OC(C)=O)[C@H](C)Cc1ccccc1", "note": "(stereo not given in full)", "Potency": "19 µM (active)"}, {"smiles": "C#Cc1cccc(NC(=O)CSc2nnc(-c3ccc(C(F)(F)F)cn3)o2)c1", "Potency": "15.1 µM (active)"}, {"smiles": "CCCCn1nc(C(=O)Nc2ccc3c(c2)OCO3)c2ccccc2c1=O", "Potency": "12 µM (active)"}, {"smiles": "COc1cccc(NC(=O)c2ccc3c(c2)CCN3S(C)(=O)=O)c1", "Potency": "inactive"}, {"smiles": "CCCNC(=O)C1(C)CCN(Cc2cccc(OC(=O)c3ccccc3)c2)C1", "note": "(stereo not given)", "Potency": "inactive"}, {"smiles": "CC1=C(C(=O)N2CCOCC2)CC(CC(=O)NC(c2ccccc2)c2ccccc2)C(=O)N1Cc1ccc(C(C)(C)C)cc1", "note": "(stereo not given)", "Potency": "inactive"}, {"smiles": "Cc1ccc2c(/C=C/c3ccc(N(C)C)cc3)c(C)cnc2c1", "Potency": "8.49 µM (active)"}, {"smiles": "O=C(/C=C/c1ccco1)Oc1cccc2cccnc12", "Potency": "15.1 µM (active)"}, {"smiles": "COc1cc(OC)c(OC)cc1CCC(C)NCCC(c1ccccc1)c1ccccc1", "note": "(stereo not given)", "Potency": "8.49 µM (active)"}, {"smiles": "O=S(c1cc(Cl)cc(Cl)c1O)c1cc(Cl)cc(Cl)c1O", "Potency": "1.35 µM (active)"}, {"smiles": "COc1ccc(CNC(=O)c2sc(=O)n(Cc3cc(Cl)ccc3OC)c2C)cc1", "Potency": "inactive"}, {"smiles": "CCN(CC)S(=O)(=O)c1cc(OC)ccc1N=Nc1ccc(O)c2ncccc12", "Potency": "1.35 µM (active)"}, {"smiles": "CCN(CC)c1ccc(NC(=O)COC(=O)CSc2ccc(Br)cc2C)cc1", "Potency": "12 µM (active)"}, {"smiles": "O=C(OCC(=O)c1ccc(Cl)cc1Cl)c1ccccn1", "Potency": "19 µM (active)"}, {"smiles": "O=C1c2ccccc2C(=O)c2c(Nc3ccc(CCO)cc3)ccc(O)c21", "Potency": "6.01 µM (active)"}, {"smiles": "O=C(Oc1ccc(C(=S)N2CCOCC2)cc1)c1ccccc1[N+](=O)[O-]", "Potency": "13.5 µM (active)"}, {"smiles": "O=C(O)CCN1C(=O)/C(=C/c2ccc(-c3nc4ccccc4s3)o2)SC1=S", "Potency": "3.79 µM (active)"}, {"smiles": "O=C(CSc1ccc2c(c1)OCCO2)Nc1ccc2c(c1)OCO2", "Potency": "inactive"}, {"smiles": "Cc1nc([N+](=O)[O-])cn1CC(O)c1ccc2c(c1)OCO2", "note": "(stereo not given)", "Potency": "inactive"}, {"smiles": "CCOC(=O)NNc1nncc2ccccc12", "Potency": "inactive"}, {"smiles": "Cc1cc(C)nc(-n2nc(C)cc2NC(=O)c2cc3ccccc3oc2=O)n1", "Potency": "5.36 µM (active)"}, {"smiles": "Cc1ccc(C(=O)Oc2ccc(C(=S)N3CCOCC3)cc2)cc1", "Potency": "1.2 µM (active)"}, {"smiles": "O=C1C=CC(=O)c2c(O)c(N3CCN(CCOCCO)CC3)c(Br)c(O)c21", "Potency": "13.5 µM (active)"}, {"smiles": "O=C(O)c1ccc(-c2ccc(/C=c3/sc4nc5ccccc5n4c3=O)o2)cc1Cl", "Potency": "5.36 µM (active)"}, {"smiles": "CN(C)c1ccc(NC(=O)CC(NCc2ccccn2)C(=O)O)cc1", "note": "(stereo not given)", "Potency": "0.849 µM (active)"}, {"smiles": "COc1ccc(C2CC(c3ccccc3OC(=O)/C=C/c3ccccc3)=NN2C(C)=O)cc1", "note": "(stereo not given)", "Potency": "19 µM (active)"}, {"smiles": "CC(=O)Oc1ccccc1C(=O)Oc1ccc(/C=N/n2cnnc2)cc1", "Potency": "16.9 µM (active)"}, {"smiles": "Clc1cccc(-c2ccc(CNCc3ccccn3)o2)c1", "Potency": "19 µM (active)"}, {"smiles": "Cc1oc2c(Cl)c(Cl)c(O)c(CN(C)C)c2c1C(=O)c1ccc(Cl)cc1", "Potency": "19 µM (active)"}, {"smiles": "Cc1cccc(NC2=C(NCCO)C(=O)c3ccccc3C2=O)c1", "Potency": "16.9 µM (active)"}, {"smiles": "COc1ccc(C(=O)N2CCOCC2)cc1S(=O)(=O)N1CCCc2ccccc21", "Potency": "inactive"}]}]}
